# The list is a sample of the results.
# aSyn UTR act – Activators via SNCA 5'UTR binding, MLPCN; AID 1814, 2009; alpha-synuclein 5'UTR reporter, activators screen; actives 7.1% (n = 300,000); activity score, % (tested at 7.5 µM), hits read low; in the data active = activity score below about -60%
# * = called active by the depositor.
SMILES,aSyn UTR act
COc1ccc(N2C(=O)c3ccccc3NC23CCCC3)cc1,-90*
Cc1ccc(NC(=O)c2cc3nc(C)cc(C)n3n2)cc1,-82*
N/C(=N\OC(=O)COc1ccc2ccccc2c1Br)c1ccccn1,-107*
Cc1ccc2ncc(NC(=O)c3ccc(F)cc3)c(=O)n2c1,-139*
O=C1c2ccccc2S(=O)(=O)c2cc(N3CCOCC3)ccc21,76
O=C1NC(=Nc2ccc3ccccc3c2)S/C1=C/c1ccco1,-91*
CCN(CC)c1ccc(C(=O)Nc2cccc(F)c2)cc1,-77*
Oc1ccc(N=Nc2ccccc2)cc1,-145*
Cc1csc(NC(=O)C2COc3ccccc3O2)n1 (stereo not given),62
Cc1cc2ccccc2n1CCNC(=O)c1ccc(Br)o1,-78*
COc1ccc(/C=N/NC(=O)c2sccc2C)c2ccccc12,-110*
Cc1cccc(NC(=O)c2cc3ccccc3c(=O)o2)n1,-191*
O=C(c1ccc(F)cc1)c1ccc(N2CCCCC2)cc1,-145*
Cc1nn(-c2ccccc2)c(Cl)c1/C=N/NC(=O)OC(C)(C)C,-131*
O=C(/C=C/c1ccc(F)cc1)NC(=S)NNC(=O)c1cnccn1,95
CCNc1oc(-c2cccc3ccccc23)nc1C#N,-88*
O=[N+]([O-])c1nn(-c2ccc3c(c2)OCCO3)n(O)c1=NCCC1=CCCCC1,-139*
COc1ccc2nc(NC(=O)CSCC(=O)Nc3cc(C)on3)sc2c1,-101*
COc1ccc(-c2csc(NC(=O)c3ccco3)n2)cc1,-241*
O=C(CSc1ccc(F)cc1)Nc1ccc(N2CCOCC2)cc1,-74*
Cc1ccc(/C=N/NC(=O)c2nnn(-c3nonc3N)c2-c2cccs2)cc1,69
O=C(Nc1ccc(F)c(F)c1)NC1CCCCC1,-86*
CCn1ccc(C(=O)Nc2ccccc2Cl)n1,-96*
Cc1nc(Nc2nc3c(c(=O)[nH]2)CCC3)nc2ccccc12,126
CCOc1ccccc1CNC(=O)C1CCN(c2nnc(C)c3c(C)n(-c4ccc(C)cc4)nc23)CC1,78
SMILES,aSyn UTR act
CCOC(=O)c1sc(NC(=O)/C=C/c2ccccc2)nc1C,-95*
c1ccc(-c2nnc(SCCC3OCCCO3)o2)cc1,-111*
O=c1oc2ccccc2cc1-c1nnc(-c2cccc(Br)c2)o1,-98*
COc1ccc(-c2ncc3ccccn23)cc1,-142*
Brc1ccc(-n2cnc(-c3ccccc3)c2)cc1,-136*
O=C(CNC(=O)c1cccs1)N/N=C/c1ccco1,-125*
O=C(NNC(=S)Nc1cccc(Cl)c1)c1ccccc1OC(F)F,-83*
CCc1cc2cc(C(=O)Nc3ccc(C)cc3)sc2s1,-90*
CCN(CC)c1ccc(C(=O)OCc2cc(=O)oc3cc(O)ccc23)cc1,117
Fc1cccc2sc(Nc3nc4c(F)cccc4s3)nc12,-210*
CCOc1ccc2c(c1)nc(SCC(=O)c1cccs1)n2C,-67*
CC1CCCCN1C(=O)CSc1nnc(-c2ccc(Cl)s2)o1 (stereo not given),-69*
CC(=O)c1ccc2oc3ccccc3c(=O)c2c1,-81*
OCCOc1ccc(C2=NCCO2)cc1,-72*
Cc1cc(NC(=O)c2ccc([N+](=O)[O-])cc2)no1,-130*
O=C(CCc1ccncc1)NC1CCCc2c1cnn2-c1cc(F)cc(F)c1 (stereo not given),79
O=C(NC(=S)Nc1cccc2[nH]ncc12)c1ccccc1,-176*
Cc1ccc(C(=O)Cn2nnc3ccccc32)cc1C,-90*
COc1ccc(Br)c(-c2nnc(CS(=O)(=O)c3ccccc3)o2)c1,-85*
CCOc1ncccc1C(=O)OCc1ccc(C(=O)OC)cc1,-126*
Cc1cc(N2CCCC2)c(F)cc1/C=C\[N+](=O)[O-],-79*
O=C(CSc1nc2ccccc2[nH]1)N1CCCCC1,-136*
Fc1cccc(/C=N/Nc2nc3ccccc3[nH]2)c1,-160*
CCOC(=O)c1ccc(N/C=C2/CCCC(C)C2=O)cc1 (stereo not given),-153*
CCCC1=[N+](CC(=O)c2ccccc2)CCn2cccc21,-72*
SMILES,aSyn UTR act
CC(=O)c1sc2c(c1OC(=O)c1ccc(Cl)cc1Cl)c(=O)n(-c1ccccc1)c(=S)n2-c1ccccc1,101
CCOc1cc(/C=C2\CN(CC)C/C(=C\c3ccc(O)c(OCC)c3)C2=O)ccc1O,102
CCN(CCn1cccn1)C(=O)CCc1nnc(-c2ccccc2)o1,-73*
Cc1cc(C)n2ncc(/C(N)=N/OC(=O)c3ccccc3F)c2n1,-100*
C=CCNC(=O)C1CCN(c2nc(C)cc(-c3ccccc3)n2)CC1,-97*
COc1cc([N+](=O)[O-])ccc1NC(=S)Nc1cccc(C(=O)O)c1,-72*
C=CC[n+]1c(/C=C2\C=Cc3cc(C)ccc3N2CC)ccc2ccccc21,67
C=CCNC(=O)C1CC(=O)N(c2ccc(OCc3ccccc3Cl)cc2)C1 (stereo not given),-111*
CC(=O)c1cccc(NC(=O)N2CCc3ccccc3C2)c1,-171*
COc1ccccc1NC(=S)NNC(=O)c1ccc(O)cc1,-106*
Cc1ccc(N2NC(C)(c3cccs3)NC2=S)cc1 (stereo not given),-151*
CC(C)(C)c1csc(CS(=O)(=O)c2ccccn2)n1,-63*
CCCC#Cc1ccc2c(c1)COc1c3ccccc3nn1-2,-76*
O=c1cccccc1NN=C1CCCCCC1,-140*
Cc1cc(N/N=C2/CCCc3ccccc32)nc2ccccc12,-172*
CC(=O)c1ccc(-c2ccc(C(=O)N3CCN(c4ccc(F)cc4)CC3)o2)cc1,-73*
O=C(Nc1cccs1)Nc1ccc(F)cc1F,-119*
N#C/C(=C\c1cc(Cl)c(OCc2ccc(Cl)cc2)c(Cl)c1)C(N)=O,-143*
c1ccc2c(c1)NC1(CCCCC1)n1c-2nc2ccccc21,-126*
CCC(C)c1ccc(NC(=O)c2cccnc2)cc1 (stereo not given),-269*
NNC(=O)c1[nH]c2ccc(Cl)cc2c1-c1ccccc1,77
COc1ccnc(Oc2ccc(C)cc2)c1C#N,-81*
CCN(CC)CCCNc1nc2cc(OC)c(OC)cc2c2nc(-c3cccnc3)nn12,-79*
COc1cc(C(F)(F)F)ccc1C(=O)NCCc1ccco1,-163*
CC1=C/C(=C(/c2cc(C)c(O)c(Br)c2)c2ccccc2S(=O)(=O)O)C=C(Br)C1=O,61
SMILES,aSyn UTR act
C/C(=N\OC(=O)NC(C)C)c1sc(-c2ccccc2)nc1C,-141*
CCCCCCn1c(SCCC)nc2c1c(=O)[nH]c(=O)n2C,47
O=C(Nc1nc(-c2ccccn2)cs1)c1ccccc1-n1cnnn1,98
COCCNC(=O)Cc1c(C)c2c(cc(C)c3c(C(C)(C)C)coc32)oc1=O,-116*
COc1cc(/C=N/NC(=O)c2nnn(-c3nonc3N)c2C(C)C)ccc1OCc1ccc(F)cc1,-143*
COc1cccc(C2c3c(oc4ccccc4c3=O)C(=O)N2Cc2ccco2)c1 (stereo not given),-99*
CC(C)OCCCNC(=O)C(=O)N/N=C/c1ccc(OCc2ccccc2)cc1,-67*
O=C(COc1ccccc1CNCc1ccccc1)Nc1ccccc1,-91*
O=[N+]([O-])c1ccccc1S(=O)(=O)Oc1ccc(C(=S)N2CCOCC2)cc1,-62*
